# Rows were chosen to be rich in hits. Some 13% of all compounds tested hit in one or more screens of this group.
# LASV entry inh: qHTS for Inhibitors of binding or entry into cells for Lassa Virus. Lassa virus pseudotype entry inhibition, cell reporter. Potency, µM (series often up to 37.9 µM), inactives show at the highest dose activity change, negative = inhibition, actives largely listed as inhibitors. hit rate 1.2% among 300,000; calls by dose curve; tested in HEK293 cells; further: potency means the concentration at half of the fitted maximal effect; on the % scale 0 is the no-effect control and ±100 the full control effect; nearly all actives have a fitted effect of over 50% in size
# HCV inh: qHTS Assay for Inhibitors of Hepatitis C Virus (HCV) | hit rate 3.4% among 340,000 | Potency, µM (top dose mostly 41.8 µM), for inactives: at the top dose activity change, negative = inhibition, usual class: inhibitors | Huh7.5.1 HCVcc-Cre infection, luciferase reporter, 44 h | AID 651820, 2012; active means well fitted inhibition curve with a large enough effect; inconclusive means small, poorly fitted or top-dose-only effect, or another doubt; inactive means no such curve, though single readings can be large or run the other way; further: potency means the concentration at half of the fitted maximal effect; on the % scale 0 is the no-effect control and ±100 the full control effect
#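 Whole-lifecycle infectious HCVcc-Cre system; cells 1,000/well, compound then virus (~0.5 moi) added 4 h after plating, 44 h culture. Luciferase read 15 sec following 15 min substrate incubation, room temp.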
# Shiga inhibitor: A qHTS for Small Molecule Inhibitors of Shiga Toxin; AID 2315, 2010; inhibition, % at 38.7 µM; Vero cells, Shiga toxin protein synthesis inhibition reporter; hit rate 9.2% among 290,000; in the data active means inhibition mostly above about 28%, no sharp cut-off; inactive means mostly below about 43%; further: 0% is about no effect
# CHX counter: Cycloheximide Counterscreen for Small Molecule Inhibitors of Shiga Toxin; hit rate 12% among 300,000; AID 2314, 2010; cell reporter, cycloheximide protein synthesis inhibition counterscreen; max response, %; in the data active means max response mostly above about 13%, no sharp cut-off; inactive means mostly below about 14%; further: read at 38.3 µM for the half of the compounds with a filed dose; 0% is about no effect
# Marburg entry inh: qHTS for inhibitors of binding or entry into cells for Marburg Virus; Marburg virus pseudotyped entry inhibition, cell reporter; Potency, µM (highest dose often 37.8 µM), for inactives: at the highest dose activity change, negative = inhibition, hits mostly inhibitors; hit rate 1.8% among 300,000; calls by dose curve; tested in HEK293 cells; further: potency means the concentration at half of the fitted maximal effect; on the % scale 0 is the no-effect control and ±100 the full control effect
# FMDV inh: High Throughput Screening for Foot and Mouth Disease Virus Antivirals; FMDV antiviral cell-based qHTS; Potency, µM (series often up to 57.9 µM), for the others: at the top dose activity change, negative = inhibition, actives largely listed as inhibitors; hit rate 1.2% among 410,000; calls by dose curve; tested in HEK293T cells; further: read-out not given here; potency means the concentration at half of the fitted maximal effect; on the % scale 0 is the no-effect control and ±100 the full control effect; nearly all actives have a fitted effect of over 45% in size
# Numbers without * were called inactive; ? = inconclusive; / = not tested or not shown; [ ] = dose if it differs, or a comment.
SMILES,LASV entry inh,HCV inh,Shiga inhibitor,CHX counter,Marburg entry inh,FMDV inh
Cc1ccccc1Cn1ccc(NC(=O)c2nn3cccnc3c2Cl)n1,12.3%[46.1 µM],-10.1%,46.5,22.2*,-5.7%[46.1 µM],0.2%
CC(C)N1CCC(n2nccc2NC(=O)c2ccc3c(c2)OCO3)CC1,7.2%,/,1.6,-1.5,13.1%,-26.1%
O=C(NCCc1c[nH]c2ccccc12)c1ccco1,/,-20.6%,26.2,18.0*,/,34.1%
CC(C)Cc1nnc(NC(=O)CCC(=O)N2CCN(Cc3ccc(F)cc3)CC2)s1,/,22.4µM*,-11.5,-5.5,/,-0.2%
O=C(Nc1ccon1)c1csc2c1CCCC2,-1.4%,?,30.0,2.2,?,18.1%
CCOC(=O)c1cc(NCc2cccs2)ccc1N1CCOCC1,-13.7%[46.1 µM],?,-9.7,1.1,21.8%[46.1 µM],-12.3%
CN1CCN(S(=O)(=O)c2cccc(C(=O)N(C)Cc3cccs3)c2)CC1,/,0.6%,/,/,/,-2.8%
COC(=O)c1ccc(CSc2nnc(CS(=O)Cc3ccc(Br)cc3)n2-c2ccccc2)cc1 (centres undefined),?,14.1µM*,-14.0,-3.4,?,0.0%
C=C(C)CN(CC)C(=O)CC1C(=O)NCCN1Cc1c(F)cccc1Cl (centres undefined),/,13.2%,30.2,3.5,/,-13.2%
Cn1nnnc1SCc1nc2ccccc2s1,?,3.9%,94.1*,38.0*,?,27.2%
O=S(=O)(Nc1ccc(Cl)cc1NS(=O)(=O)c1ccccc1)c1ccccc1,-2.2%[46.1 µM],0.501µM*,/,/,4.3%[46.1 µM],-21.4%
CCCC(=O)Nc1ccc2c(c1)Cc1ccccc1-2,/,-4.4%,119.0*,28.5*,/,58.7%
Oc1oc(-c2ccccc2Br)nc1C=Nc1ccc(Br)cn1,9.5%[46.1 µM],-7.8%,25.6,17.4,7.1%[46.1 µM],12.9%
Nn1cnnc1N/N=C\c1ccc(-c2ccccc2[N+](=O)[O-])o1,14.1µM*,-21.8%,12.5,17.1*,?,1.5%
Cc1[nH]c2ccccc2c1C(c1ccccn1)N1CCC(C)CC1 (centres undefined),?,9.7%,24.1,-3.9,?,?
Nc1ccc(Oc2ccc3c(c2)OCO3)cc1,?,1.9%,14.8,12.5,-22.5%[46.1 µM],13.7%
Cc1ccc(N2C(=O)C(CC(=O)Nc3cccc(F)c3)N(C3CC3)C2=O)cc1 (centres undefined),/,1.9%,5.1,17.9*,/,10.6%
CC(CC(=O)NC1CCCCC1)S(=O)(=O)c1ccc2c(c1)CCN2C(=O)C1CC1 (centres undefined),/,-3.6%,-9.0,-7.1,/,-16.5%
CCNC(=O)N1CCC(n2nccc2NC(=O)CCOc2ccccc2)CC1,/,7.6%,-2.2,-2.2,/,6.7%
CC[n+]1c(/C=C/c2c[nH]c3ccccc23)ccc2cc(C)ccc21,?,4.47µM*,-5.5,0.3,?,12.6µM*
Cc1nnc(NC(=O)CSc2nccn2-c2ccc(F)cc2)s1,/,?,58.6*,44.0*,3.1%[46.1 µM],-6.2%
Cc1ccc(-c2noc(C3CCN(S(=O)(=O)c4ccc5c(c4)OCCO5)CC3)n2)o1,?,12.6µM*,-9.6,-2.2,?,?
NC(=O)C1=C[C@@H](c2ccccc2)C[C@@H](OCCCCO)O1,/,12.2%,/,/,/,?
COCC(=O)N1CCC2(CCCN(Cc3ccccc3)C2)CC1,/,/,/,/,/,-5.8%
O=C(CN1C(=O)NC2(CCCCC2)C1=O)Nc1cccc(Cl)c1Cl,/,-3.5%,/,/,/,-4.7%
C#CCOc1c(Cl)cc(C2C3=C(CCCC3=O)N(CC(=O)O)C3=C2C(=O)CCC3)cc1OC,3.6%[46.1 µM],16.6%,-0.8,-1.1,0.9%[46.1 µM],7.0%
COc1cccc(/C=N/NC(=O)c2ccc([N+](=O)[O-])cc2Cl)c1O,14.6µM*,?,-18.5,17.1*,?,0.4%
COc1ccc(-c2cnc(SCC(=O)Nc3ccc4c(c3)OCO4)n2Cc2ccco2)cc1,?,14.1µM*,24.7,13.8*,?,?
Cc1ccc(SC(C)c2nc(-c3ccncc3)no2)cc1 (centres undefined),-11.3%,?,32.4,8.5,0.0%,?
COc1ccc(C(=O)Nc2cccc(/C(C)=N/NC(=O)c3ccc([N+](=O)[O-])c(C)c3)c2)cc1OC,?,2.82µM*,27.1,24.5,?,?

# From PubChem BioAssay
